Results as given in PubChem BioAssay AID602248 (The Scripps Research Institute Molecular Screening Center, 2012).
About 1,700 (0.47%) of roughly 360,000 compounds were called active. The sample holds actives, similar compounds and a random draw of the others, so the mix is not that of the screen. No stated cut-off is given here; in the data, active means activation above about 15%; inactive means the rest.

Experiment: counter-screen for M1 agonists: effect in parental CHO-K1 cells (AID 602248);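 further: untransfected CHO-K1 host cells lacking M1 receptor as counterscreen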
Settings: Fluo-8 calcium fluorescence, at 3 µM, active compounds read high, scaled to maximal ATP response, vehicle zero

Q: With `COC(=O)c1nc2n(n1)C(c1ccc([N+](=O)[O-])cc1)C(C(=O)Nc1ccc(Cl)cc1)=C(C)N2` (stereo not given) as the compound, how does the activation read?
A: Its activation is 0.7% (inactive).

Q: Which activation does the source give for `CC(C)(C)NC(=O)CN1CCC(NC(=O)C23CC4CC(CC(C4)C2)C3)CC1` here?
A: Its activation is 0.73% (inactive).

Q: For `CCn1c(SCC(=O)Nc2ccccc2F)nc2c(c1=O)SC(C)C2` (stereo not given), which activation is on record?
A: The activation was 3.19% (inactive).

Q: With `CCN1C(=NCC(C)C)N[C@@H](CCc2ccccc2)[C@H](C(=O)NCC(C)C)[C@H]1C` as the compound, how does the activation read?
A: The activation was 0.45% (inactive).

Q: For `Cn1nnnc1SCC(=O)NNC(=O)c1ccc(Br)cc1`, which activation is on record?
A: The activation was -0.47% (inactive).

Q: For `O=C(O)c1cc2c(cc1NC(=O)c1c(F)cccc1Cl)OCCCO2`, which activation is on record?
A: Its activation is 0.67% (inactive).

Q: Which activation does the source give for `CCOC(=O)CC1=CC(=O)Nc2ccccc2N1` here?
A: Its activation is 0.86% (inactive).

Q: With `Fc1ccccc1COc1ccccc1CNCc1ccncc1` as the compound, how does the activation read?
A: The activation was 4.4% (inactive).

Q: Which activation does the source give for `c1ccc(C(=NNc2nc3ccccc3s2)c2ccccn2)cc1` here?
A: Its activation is 15.9% (active).

Q: With `CCOC(=O)N1CCN(C(=O)c2ccc3c(c2)N(Cc2ccc(C)cc2)CCS3)CC1` as the compound, how does the activation read?
A: Its activation is 1.01% (inactive).

Q: With `C[C@H](CO)N1C[C@H](C)[C@@H](CN(C)S(=O)(=O)c2ccc(Oc3ccccc3)cc2)OCc2cn(nn2)CCCC1=O` as the compound, how does the activation read?
A: Its activation is 0.23% (inactive).

Q: With `Cn1c(N)cc(=O)n(C)c1=S` as the compound, how does the activation read?
A: Its activation is -0.09% (inactive).

Q: With `CSc1sc(C)cc1C1C(C#N)=C(N)N(c2cccnc2)C2=C1C(=O)CCC2` (stereo not given) as the compound, how does the activation read?
A: The activation was 0.25% (inactive).

Q: With `Cc1ccc(S(=O)(=O)NC(C)C(=O)Nc2ccccc2C(=O)N2CCCC2)cc1` (stereo not given) as the compound, how does the activation read?
A: Its activation is -0.4% (inactive).

Q: Which activation does the source give for `CC(C)(O)C#Cc1ccc(CNC[C@H]2O[C@@H](n3cnc4c(=O)[nH]c(N)nc43)[C@H](O)[C@@H]2O)s1` here?
A: The activation was 0.21% (inactive).

Q: For `CC1CCCCC12NC(=O)N(CC(=O)OCC(=O)NCc1ccc(F)cc1)C2=O` (stereo not given), which activation is on record?
A: Its activation is 0.23% (inactive).

Q: Which activation does the source give for `Cc1ccc(C)c(CN2CCC(CNC(=O)Nc3ccc(C)c(F)c3)CC2)c1` here?
A: The activation was 2.18% (inactive).

Q: For `O=C(OCCN=C1NS(=O)(=O)c2ccccc21)c1cccc([N+](=O)[O-])c1`, which activation is on record?
A: Its activation is 1.57% (inactive).

Q: For `CCN(CC)c1ccc2oc(=O)c(C)nc2c1`, which activation is on record?
A: The activation was 28.8% (active).

Q: With `Cc1cccc(CN2CCC(CNC(=O)Nc3ccc(F)c(Cl)c3)CC2)c1` as the compound, how does the activation read?
A: The activation was 29.2% (active).

Q: Which activation does the source give for `CCOC(=O)C1CCN(CCC(=O)Nc2cccc(C)c2)CC1` here?
A: Its activation is 6.98% (inactive).

Q: With `Cc1ccc(NC(=O)COC(=O)CCc2nc3ccccc3n2-c2ccccc2)c(C)c1` as the compound, how does the activation read?
A: The activation was -0.22% (inactive).

Q: Which activation does the source give for `CC(=O)c1ccc(NC(=S)NC(=O)CC(C)C)cc1` here?
A: The activation was 16.1% (active).

Q: With `Cc1ccc(C(=O)N2CCC(n3nccc3NC(=O)Nc3cccc(F)c3)CC2)cn1` as the compound, how does the activation read?
A: Its activation is 1.73% (inactive).

Q: Which activation does the source give for `COc1ccc(S(=O)(=O)N2CCOCC2)c(C)c1C` here?
A: The activation was 0.55% (inactive).

Q: With `CC(=O)NC(=S)Nc1ccc(NC(=S)NC(=O)c2ccc([N+](=O)[O-])cc2)cc1` as the compound, how does the activation read?
A: The activation was 24.5% (active).

Q: Which activation does the source give for `O=C1CCC[C@@H]2CC(N3CCCCC3)C[C@@H]3CCN1[C@H]23` (stereo not given in full) here?
A: The activation was 0.27% (inactive).

Q: With `CCN1C(=O)C(=O)N(CC(=O)Nc2cc(C)ccc2C)C1=O` as the compound, how does the activation read?
A: Its activation is 0.48% (inactive).

Q: For `CN1CCN(CCNC(=O)Nc2ccc([N+](=O)[O-])cc2)CC1`, which activation is on record?
A: The activation was 0.55% (inactive).

Q: For `COc1ccc(C)cc1NC(=O)C(OC(=O)c1cccc(S(=O)(=O)N(C)c2ccccc2)c1)c1ccccc1` (stereo not given), which activation is on record?
A: The activation was -0.35% (inactive).

Q: With `CC(=O)c1ccc(NC(=O)C(C)NCc2ccc(Cl)cc2)cc1` (stereo not given) as the compound, how does the activation read?
A: Its activation is 0.45% (inactive).

Q: With `CCOC(=O)COc1ccc(Cl)cc1C1NC(=O)NC(C)=C1C(C)=O` (stereo not given) as the compound, how does the activation read?
A: Its activation is 0.08% (inactive).

Q: With `O=C(/C=C(O)/C=C/c1ccc(O)cc1)/C=C/c1ccc(O)cc1` as the compound, how does the activation read?
A: Its activation is 46.7% (active).

Q: Which activation does the source give for `COc1ccc(-c2c(-c3ccc(OC)cc3O)nc(C)nc2C(F)(F)F)cc1` here?
A: The activation was -0.31% (inactive).

Q: Which activation does the source give for `COC(=O)c1ccc(CSc2ccc3nnc(-c4ccccc4)n3n2)o1` here?
A: The activation was 2.77% (inactive).

Q: For `N#CC1(Nc2ccc(-c3ccc(Cl)cc3)cc2)CCCC1`, which activation is on record?
A: The activation was 0.41% (inactive).

Q: For `COc1ccc(Br)cc1CN(C)CC(=O)Nc1cc(Cl)cc(Cl)c1`, which activation is on record?
A: Its activation is 18.5% (active).

Q: Which activation does the source give for `O=C(NCCc1ccccn1)c1cc(C(=O)C2CCCCC2)c[nH]1` here?
A: The activation was 0.74% (inactive).

Q: Which activation does the source give for `O=C(Nc1nnc(C2CC2)s1)c1ccccn1` here?
A: The activation was 0.38% (inactive).

Q: Which activation does the source give for `CC(NC(=O)c1cccc2ccccc12)c1ccc2c(c1)CCCC2` (stereo not given) here?
A: Its activation is -0.03% (inactive).

Q: For `COc1ccc(C(=O)NNC(=S)NC(=O)c2ccccc2)cc1`, which activation is on record?
A: Its activation is 38.2% (active).

Q: For `CC(=O)OC1CCC2(C)C(=CCC3C4CC(=O)N(O)C(=O)C4(C)CCC32)C1` (stereo not given), which activation is on record?
A: The activation was 0.34% (inactive).

Q: Which activation does the source give for `COC(=O)[C@]12CCCCC=C1N(CCC1=CCCCC1)C(=O)[C@H](CC(=O)N1CCSCC1)C2` here?
A: Its activation is 2.39% (inactive).

Q: For `COC(=O)c1cnc(Nc2cc(C)ccc2OC)c2ccccc12`, which activation is on record?
A: The activation was 1.12% (inactive).

Q: Which activation does the source give for `CC(C)N(Cc1ccccc1)C(=S)Nc1ccc(OC(F)F)cc1` here?
A: The activation was 3.54% (inactive).

Q: Which activation does the source give for `Cc1ccc(C)c(S(=O)(=O)N2CCN(c3ncnc4sccc34)CC2)c1` here?
A: Its activation is 15.9% (active).

Q: With `Oc1ccc2ccc3cccc[n+]3c2c1` as the compound, how does the activation read?
A: Its activation is 25.3% (active).

Q: With `COCCNc1ncnc2c1nc1n2CCCC1` as the compound, how does the activation read?
A: The activation was 0.47% (inactive).

Q: Which activation does the source give for `COc1ccc(-n2c(Cc3cccn3C)nnc2SCC(=O)Nc2cc(C)cc(C)c2)cc1` here?
A: Its activation is -0.02% (inactive).

Q: With `O=C(NC1CC1)C1=C[C@H](c2c[nH]c3ccccc23)C[C@H](OCc2ccc(CO)cc2)O1` as the compound, how does the activation read?
A: The activation was -0.26% (inactive).

Q: Which activation does the source give for `COc1ccc(NC(=O)CSc2ccc(-c3ccco3)nn2)c(OC)c1` here?
A: The activation was 0.21% (inactive).

Q: For `CN(C)c1ccc(/C=C2\NC(=S)N(Cc3ccccc3)C2=O)cc1`, which activation is on record?
A: Its activation is 27.4% (active).

Q: Which activation does the source give for `CCNC(=O)C1(C)CCN(C(=O)c2ccccc2)C1` (stereo not given) here?
A: Its activation is -0.33% (inactive).

Q: With `O=C(COC(=O)c1ccc(Cl)nc1)NCc1ccc2c(c1)OCO2` as the compound, how does the activation read?
A: The activation was 1.56% (inactive).

Q: For `Cc1c(Cl)c([N+](=O)[O-])nn1CCCC(=O)NC(C)c1ccccc1` (stereo not given), which activation is on record?
A: Its activation is -0.09% (inactive).

Q: With `CN(C)CCCCCN(C)Cc1cc2ccccc2o1` as the compound, how does the activation read?
A: Its activation is 0% (inactive).

Q: Which activation does the source give for `Cc1ccc(-c2nn(-c3ccccc3)cc2C(=O)NCCCN2CCCC2=O)cc1` here?
A: Its activation is 0.65% (inactive).

Q: For `CCn1nnnc1SCC(=O)Nc1ccc(N(C)C)cc1`, which activation is on record?
A: Its activation is 0.31% (inactive).

Q: Which activation does the source give for `CC1(c2ccc(Cl)cc2)NC(=O)N(CC(=O)c2ccc3c(c2)OCO3)C1=O` (stereo not given) here?
A: The activation was 16.4% (active).

Q: Which activation does the source give for `CC(=O)c1c(C)[nH]c(C(=O)COC(=O)c2cccc(S(=O)(=O)N(C)c3ccccc3)c2)c1C` here?
A: Its activation is 17.5% (active).
